# Assay results taken from PubChem BioAssay (NCI).
# This is part of a sample that, as a whole, favours compounds with a hit. Of some 79,000 tested, about 15% had one in any assay. Unmarked numbers belong to inactive results. Activity calls are given as the source filed them. No stated cut-off is given here; in the data, active means growth inhibition above about 70%; inactive means the rest.
# Experiments:
# [1] = NCI Yeast Anticancer Drug Screen. Data for the rad52 strain (AID 147);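 further: 0% = growth of vehicle-treated control cultures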; conditions: S. cerevisiae rad52 mutant growth inhibition, stronger effect = higher value
# Method in brief: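 Yeast strain carrying a DNA damage repair alteration was exposed to test compounds. Growth inhibition was measured relative to vehicle-treated controls.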
# [2] = NCI Yeast Anticancer Drug Screen. Data for the wt1 strain (AID 149);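 further: 0% = growth of vehicle-treated wt1 cultures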; conditions: S. cerevisiae wt1 strain (SPY 50644) growth inhibition, stronger effect = higher value
# Method in brief: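 wt1 yeast, compound-treated; % growth inhibition vs vehicle control.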
# [3] = NCI Yeast Anticancer Drug Screen. Data for the rad50EPP+ strain (AID 151);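 further: 0% = growth of vehicle-treated control cultures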; conditions: S. cerevisiae rad50 mutant strain, stronger effect = higher value
# Method in brief: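 Yeast strain carrying rad50 alteration (rad50EPP+) exposed to compounds; growth inhibition measured relative to vehicle-treated controls.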
# [4] = NCI Yeast Anticancer Drug Screen. Data for the rad50 strain (AID 155);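 further: 0% = growth of vehicle-only cultures of the same strain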; conditions: S. cerevisiae rad50 strain growth inhibition, stronger effect = higher value
# Method in brief: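 Genetically altered yeast (DNA repair pathway); compound treatment; growth inhibition vs vehicle ctrl.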
# [5] = NCI Yeast Anticancer Drug Screen. Data for the mec2-1 strain (AID 157); conditions: S. cerevisiae mec2-1 strain, stronger effect = higher value
# Method in brief: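 mec2-1 yeast strain, carrying an alteration in DNA damage repair or cell cycle control, was exposed to compounds; growth inhibition was measured relative to vehicle-treated controls.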
# [6] = NCI Yeast Anticancer Drug Screen. Data for the rad14 strain (AID 159);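 further: 0% = growth of vehicle-treated control cultures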; conditions: S. cerevisiae rad14 strain growth inhibition, stronger effect = higher value
# Method in brief: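 Test compounds were applied to a repair-deficient yeast strain. Its growth was then compared with that of cultures given vehicle alone, and inhibition was expressed relative to those controls.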
# [7] = NCI Yeast Anticancer Drug Screen. Data for the sgs1 mgt1 strain (AID 161);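 further: 0% = growth of cultures given vehicle only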; conditions: S. cerevisiae sgs1 mgt1 strain, stronger effect = higher value
# Method in brief: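 Compounds are added to genetically altered yeast, and growth is compared with cultures given vehicle alone to give percent inhibition.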
# [8] = NCI Yeast Anticancer Drug Screen. Data for the CLN2oe strain (AID 163);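 further: 0% = growth of vehicle-only control cultures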; conditions: S. cerevisiae CLN2oe strain, stronger effect = higher value
# Method in brief: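 Yeast cells carrying a defined cell-cycle control alteration were exposed to test compounds. Growth inhibition was scored against vehicle-treated control cultures.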
# [9] = NCI Yeast Anticancer Drug Screen. Data for the cln2 rad14 strain (AID 165);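 further: 0% = growth equal to vehicle treated cultures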; conditions: S. cerevisiae cln2 rad14 strain, stronger effect = higher value
# Method in brief: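 Yeast carrying cln2 and rad14 alterations (cell cycle control and DNA damage repair) were exposed to compounds. Growth inhibition was measured against vehicle-treated controls.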
# [10] = NCI Yeast Anticancer Drug Screen. Data for the bub3 strain (AID 167); conditions: S. cerevisiae bub3 mutant strain, stronger effect = higher value
# Method in brief: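 Yeast carrying a defined mutation is treated with each compound, and growth is compared with that of vehicle-exposed cells to give inhibition.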
# [11] = NCI Yeast Anticancer Drug Screen. Data for the wt2 strain (AID 169);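 further: 0% = growth of vehicle-treated yeast cultures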; conditions: S. cerevisiae wt2 strain growth inhibition, stronger effect = higher value
# Method in brief: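 Yeast cells were exposed to test compounds, and growth inhibition was measured relative to vehicle-treated controls.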
# [12] = NCI Yeast Anticancer Drug Screen. Data for the mlh1 strain (AID 171);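 further: 0% = growth of vehicle-treated control cultures of the same strain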; conditions: S. cerevisiae mlh1 strain growth inhibition, stronger effect = higher value
# Method in brief: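 Yeast carrying a defined genetic alteration in DNA damage repair or cell cycle control were exposed to test compounds. Growth inhibition was measured relative to vehicle-treated controls.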
# [13] = NCI Yeast Anticancer Drug Screen. Data for the sgs1 strain (AID 173);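 further: 0% = growth of vehicle-only control cultures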; conditions: S. cerevisiae sgs1 mutant, stronger effect = higher value
# Method in brief: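 Yeast mutant strains carrying defined defects in DNA damage repair or cell cycle control were exposed to test compounds. Growth inhibition was scored against vehicle-treated controls.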
# [14] = NCI Yeast Anticancer Drug Screen. Data for the mlh1 rad18 strain (AID 175); conditions: S. cerevisiae mlh1 rad18 strain growth inhibition, stronger effect = higher value
# Method in brief: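 Growth inhibition of the yeast strain was measured after compound exposure and expressed relative to vehicle-treated controls. The strain carries defined defects in DNA damage repair.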
# [15] = NCI Yeast Anticancer Drug Screen. Data for the rad18 strain (AID 177); conditions: S. cerevisiae rad18 mutant growth inhibition, stronger effect = higher value
# Method in brief: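 Yeast carrying a defined DNA damage repair alteration were exposed to compounds. Growth inhibition was expressed relative to vehicle-treated controls.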
# [16] = at 5.0 µM (retest, dose inferred, filed as 0.5)
# [17] = at 50.0 µM (retest, dose inferred, filed as 5.0)
compound,measurement,setting,value
CCCCCNC(=O)c1c(O)[nH]c(=S)[nH]c1=O,growth inhibition,[1]; at 1.2 µM,-6%
same,growth inhibition,[1]; at 3.7 µM,-15%
same,growth inhibition,[1]; at 11.0 µM,23%
same,growth inhibition,[1]; at 33.0 µM,89% (active)
same,growth inhibition,[1]; at 100.0 µM,94% (active)
same,growth inhibition,[2]; at 1.2 µM,-3%
same,growth inhibition,[2]; at 3.7 µM,9%
same,growth inhibition,[2]; at 11.0 µM,15%
same,growth inhibition,[2]; at 33.0 µM,68%
same,growth inhibition,[2]; at 100.0 µM,88% (active)
same,growth inhibition,[3]; at 1.2 µM,-25%
same,growth inhibition,[3]; at 3.7 µM,-23%
same,growth inhibition,[3]; at 11.0 µM,-16%
same,growth inhibition,[3]; at 33.0 µM,30%
same,growth inhibition,[3]; at 100.0 µM,78% (active)
same,growth inhibition,[4]; at 1.2 µM,5%
same,growth inhibition,[4]; at 3.7 µM,14%
same,growth inhibition,[4]; [16],61%
same,growth inhibition,[4]; at 11.0 µM,64%
same,growth inhibition,[4]; at 33.0 µM,95% (active)
same,growth inhibition,[4]; [17],93% (active)
same,growth inhibition,[4]; at 50.0 µM,88.1% (active)
same,growth inhibition,[4]; at 100.0 µM,96% (active)
same,growth inhibition,[5]; at 1.2 µM,-14%
same,growth inhibition,[5]; at 3.7 µM,-5%
same,growth inhibition,[5]; [16],8%
same,growth inhibition,[5]; at 11.0 µM,25%
same,growth inhibition,[5]; at 33.0 µM,87% (active)
same,growth inhibition,[5]; [17],92% (active)
same,growth inhibition,[5]; at 50.0 µM,87.7% (active)
same,growth inhibition,[5]; at 100.0 µM,92% (active)
same,growth inhibition,[6]; at 1.2 µM,16%
same,growth inhibition,[6]; at 3.7 µM,64%
same,growth inhibition,[6]; at 11.0 µM,91% (active)
same,growth inhibition,[6]; at 33.0 µM,96% (active)
same,growth inhibition,[6]; at 100.0 µM,96% (active)
same,growth inhibition,[7]; [16],26%
same,growth inhibition,[7]; [17],87% (active)
same,growth inhibition,[7]; at 50.0 µM,92.2% (active)
same,growth inhibition,[8]; at 1.2 µM,4%
same,growth inhibition,[8]; at 3.7 µM,-7%
same,growth inhibition,[8]; at 11.0 µM,2%
same,growth inhibition,[8]; at 33.0 µM,53%
same,growth inhibition,[8]; at 100.0 µM,83% (active)
same,growth inhibition,[9]; [16],6%
same,growth inhibition,[9]; [17],60%
same,growth inhibition,[9]; at 50.0 µM,61.3%
same,growth inhibition,[10]; at 1.2 µM,-17%
same,growth inhibition,[10]; at 3.7 µM,-1%
same,growth inhibition,[10]; [16],65%
same,growth inhibition,[10]; at 11.0 µM,65%
same,growth inhibition,[10]; at 33.0 µM,87% (active)
same,growth inhibition,[10]; [17],94% (active)
same,growth inhibition,[10]; at 50.0 µM,88.6% (active)
same,growth inhibition,[10]; at 100.0 µM,93% (active)
same,growth inhibition,[11]; at 1.2 µM,-32%
same,growth inhibition,[11]; at 3.7 µM,-1%
same,growth inhibition,[11]; at 11.0 µM,56%
same,growth inhibition,[11]; at 33.0 µM,91% (active)
same,growth inhibition,[11]; at 100.0 µM,94% (active)
same,growth inhibition,[12]; at 1.2 µM,13%
same,growth inhibition,[12]; at 3.7 µM,46%
same,growth inhibition,[12]; at 11.0 µM,90% (active)
same,growth inhibition,[12]; at 33.0 µM,96% (active)
same,growth inhibition,[12]; at 100.0 µM,96% (active)
same,growth inhibition,[13]; at 1.2 µM,-10%
same,growth inhibition,[13]; at 3.7 µM,0%
same,growth inhibition,[13]; at 11.0 µM,79% (active)
same,growth inhibition,[13]; at 33.0 µM,94% (active)
same,growth inhibition,[13]; at 100.0 µM,96% (active)
same,growth inhibition,[14]; [16],42%
same,growth inhibition,[14]; [17],47%
same,growth inhibition,[14]; at 50.0 µM,90.1% (active)
same,growth inhibition,[15]; at 1.2 µM,-12%
same,growth inhibition,[15]; at 3.7 µM,2%
same,growth inhibition,[15]; at 11.0 µM,45%
same,growth inhibition,[15]; at 33.0 µM,86% (active)
same,growth inhibition,[15]; at 100.0 µM,94% (active)
C/C(CCl)=N/NC1=NC(c2ccccc2Cl)P(=O)(NCCCNP2(=O)SC(N/N=C(/C)CCl)=NC2c2ccccc2Cl)S1 (stereo not drawn),growth inhibition,[1]; at 1.2 µM,-2%
same,growth inhibition,[1]; at 3.7 µM,-2%
same,growth inhibition,[1]; at 11.0 µM,-2%
same,growth inhibition,[1]; at 33.0 µM,5%
same,growth inhibition,[1]; at 100.0 µM,8%
same,growth inhibition,[2]; at 1.2 µM,3%
same,growth inhibition,[2]; at 3.7 µM,-4%
same,growth inhibition,[2]; at 11.0 µM,-5%
same,growth inhibition,[2]; at 33.0 µM,-3%
same,growth inhibition,[2]; at 100.0 µM,-1%
same,growth inhibition,[3]; at 1.2 µM,0%
same,growth inhibition,[3]; at 3.7 µM,2%
same,growth inhibition,[3]; at 11.0 µM,10%
same,growth inhibition,[3]; at 33.0 µM,43%
same,growth inhibition,[3]; at 100.0 µM,33%
same,growth inhibition,[4]; at 1.2 µM,4%
same,growth inhibition,[4]; at 3.7 µM,4%
same,growth inhibition,[4]; [16],-21%
same,growth inhibition,[4]; at 11.0 µM,23%
same,growth inhibition,[4]; at 33.0 µM,38%
same,growth inhibition,[4]; [17],8%
same,growth inhibition,[4]; at 50.0 µM,96% (active)
same,growth inhibition,[4]; at 100.0 µM,34%
same,growth inhibition,[5]; at 1.2 µM,-4%
same,growth inhibition,[5]; at 3.7 µM,-4%
same,growth inhibition,[5]; [16],-12%
same,growth inhibition,[5]; at 11.0 µM,-6%
same,growth inhibition,[5]; at 33.0 µM,-5%
same,growth inhibition,[5]; [17],2%
same,growth inhibition,[5]; at 50.0 µM,96.3% (active)
same,growth inhibition,[5]; at 100.0 µM,-1%
same,growth inhibition,[6]; at 1.2 µM,0%
same,growth inhibition,[6]; at 3.7 µM,-1%
same,growth inhibition,[6]; at 11.0 µM,-4%
same,growth inhibition,[6]; at 33.0 µM,2%
same,growth inhibition,[6]; at 100.0 µM,5%
same,growth inhibition,[7]; [16],-2%
same,growth inhibition,[7]; [17],51%
same,growth inhibition,[7]; at 50.0 µM,93.2% (active)
same,growth inhibition,[9]; [16],-18%
same,growth inhibition,[9]; [17],-4%
same,growth inhibition,[9]; at 50.0 µM,92.3% (active)
same,growth inhibition,[11]; at 1.2 µM,0%
same,growth inhibition,[11]; at 3.7 µM,-2%
same,growth inhibition,[11]; at 11.0 µM,-2%
same,growth inhibition,[11]; at 33.0 µM,17%
same,growth inhibition,[11]; at 100.0 µM,13%
same,growth inhibition,[12]; at 1.2 µM,-2%
same,growth inhibition,[12]; at 3.7 µM,3%
same,growth inhibition,[12]; at 11.0 µM,4%
same,growth inhibition,[12]; at 33.0 µM,22%
same,growth inhibition,[12]; at 100.0 µM,16%
same,growth inhibition,[13]; at 1.2 µM,0%
same,growth inhibition,[13]; at 3.7 µM,-2%
same,growth inhibition,[13]; at 11.0 µM,0%
same,growth inhibition,[13]; at 33.0 µM,19%
same,growth inhibition,[13]; at 100.0 µM,16%
same,growth inhibition,[14]; [16],-5%
same,growth inhibition,[14]; [17],18%
same,growth inhibition,[14]; at 50.0 µM,95.9% (active)
same,growth inhibition,[15]; at 1.2 µM,1%
same,growth inhibition,[15]; at 3.7 µM,10%
same,growth inhibition,[15]; at 11.0 µM,9%
same,growth inhibition,[15]; at 33.0 µM,27%
same,growth inhibition,[15]; at 100.0 µM,23%
